Measurements reported in PubChem BioAssay AID651871 (Sanford-Burnham Center for Chemical Genomics, 2012).

Test system: HL-1
Assay: protection of cardiomyocytes from stress damage, SAR follow-up, cell-based, panel, H9c2 and HL-1, ATP luminescence, set 2 (AID 651871);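 further: cells exposed to stressor for 2 h before ATP readout; reference of the scale not given here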
Details: H9c2/HL-1 cardiomyocytes, 2-deoxyglucose stress, with 2-deoxyglucose
[1] = run 9, at 79 µM (top of the series)

Compound	activity (protection/inhibition) [1]	activity (protection/inhibition) (run 9, at 19.8 µM (top of the series))	activity (protection/inhibition) (run 9, at 39.5 µM (top of the series))
CCOC(=O)c1cccc(NC(=O)CNC(=O)c2cc(-c3cc(OC)c(OC)c(OC)c3)nc3ccccc23)c1	91.8%		
COc1ccc2c(c1OC)C(=O)N1c3ccccc3C(=O)N(Cc3cccc(Cl)c3Cl)C21 (stereo not given)	-7.08%	50.7%	55.4%
COc1ccc2nc(-c3cc(OC)c(OC)c(OC)c3)cc(C(=O)NCC(=O)Nc3ccc(C(C)=O)cc3)c2c1	90%		
